Our source for the PBM binding z-score values is the supplement of paper PMC6555819.

Assay in all cases: PBM binding z-score (relative to random genomic background probes); higher = stronger binding; sequences stand for … in GC…GCGATTGACAGCGTAGAATGAAGG
Test [1] deals with FXR:RXRa (NR concentration 270 nM, RXRa partner concentration 90 nM). In outline: (§1)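 For binding z-scores, the reference was random background probes on custom Agilent 4×180K protein-binding microarrays. These arrays were incubated 1 h with ligand-free nuclear receptor dimers in PBS pH 7.4, 2% milk, 0.02% Triton X-100, 1 mM DTT, 0.2 mg/mL BSA and 0.4 mg/ml salmon testes DNA. Fluorescence was scanned after antibody detection of each partner (one per run) and regression-normalized.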

The subject of test [2] is LXRa:RXRa (NR concentration 270 nM, RXRa partner concentration 90 nM). In outline: as §1
The subject of test [3] is LXRa homodimer (NR concentration 270 nM). In outline: as §1
For test [4], the system named is LXRb:RXRa (NR concentration 270 nM, RXRa partner concentration 90 nM). Put shortly:
as §1

The test system of test [5] is LXRb homodimer (NR concentration 270 nM). Put shortly:
as §1

For test [6], the system named is PPARa:RXRa (NR concentration 270 nM, RXRa partner concentration 90 nM). Put shortly: as §1
The subject of test [7] is PPARg:RXRa (NR concentration 180 nM, RXRa partner concentration 90 nM). In outline:
as §1

Test [8] deals with PPARg:RXRa 270nM:90nM, anti-RXR (NR concentration 270 nM, RXRa partner concentration 90 nM). In outline: as §1
The test system of test [9] is PPARg:RXRa 30nM:10nM, anti-RXR (NR concentration 30 nM, RXRa partner concentration 10 nM). Put shortly:
as §1

Test [10] concerns PPARg:RXRa 90nM:30nM, anti-RXR (NR concentration 90 nM, RXRa partner concentration 30 nM). Put shortly:
as §1

Test [11] concerns PPARg:RXRa DBDmut IVT, anti-RXR (DBD mutation: RXRa K156A/R161A, NR concentration 270 nM, RXRa partner concentration 90 nM). In outline: as §1
Test [12] concerns PPARg:RXRa IVT, anti-PPARg (NR concentration 270 nM, RXRa partner concentration 90 nM). Put shortly:
as §1

The subject of test [13] is PPARg DBDmut:RXRa IVT, anti-PPARg (DBD mutation: PPARg1 K132A/R137A, NR concentration 270 nM, RXRa partner concentration 90 nM). Put shortly:
as §1

Test [14] deals with PPARg DBDmut IVT, anti-PPARg (DBD mutation: PPARg1 K132A/R137A, NR concentration 270 nM). Put shortly: as §1
Test [15] deals with PPARg homodimer (NR concentration 180 nM). Put shortly: as §1
Test [16] relates to PXR:RXRa (NR concentration 270 nM, RXRa partner concentration 90 nM). Put shortly: as §1
The subject of test [17] is PXR homodimer (NR concentration 270 nM). In outline:
as §1

For test [18], the system named is RARa:RXR (NR concentration 270 nM, RXRa partner concentration 90 nM). Put shortly:
as §1

Test [19] has as its system RARa homodimer (NR concentration 270 nM). In outline:
as §1

For test [20], the system named is RARb:RXRa (NR concentration 270 nM, RXRa partner concentration 90 nM). Put shortly:
as §1

TCATATAGGTAAACAAGTGAAAGTCCGTAAGTTA: the PBM binding z-score in [1] is 1.87; in [2] it was 1.33; in test [3] it was 0.256; in test [4], 1.17; in [5], 0.297; in test [6], 1.58. In addition, the PBM binding z-score is 1.4 in [7]; 2.55 in test [8]; 4.08 in [9]; 2.98 in test [10]; 3.94 in [11]; 2.87 in test [12]. Moreover, the PBM binding z-score in [13] is 1.04; in [14] it was 0.969; in [15], 0.811; in test [16], 0.871; in test [17], 0.525; in [18] it was 0.876. In addition, the PBM binding z-score in [19] worked out at 1.3; in [20], 0.893.

With TCTGCTAGGTCAACGATGGTCTGCTAATCTGCTA, the PBM binding z-score in test [1] was 2.95; in [2] it was 2.1; in test [3], -0.371; in test [4], 1.35; in test [5], 0.041; in test [6], 2.92. Besides, the PBM binding z-score is 1.92 in test [7]; 2.64 in test [8]; 1.66 in test [9]; 2.11 in test [10]; 3.96 in test [11]; 3.88 in test [12]. The PBM binding z-score in test [13] was 0.46; in [14], 1.25; in test [15], 0.811; in test [16], 0.995; in [17] it was -0.719; in [18], 2. Further, the PBM binding z-score in [19] is -0.907; in test [20], 3.83.

With CCTATTAGTCGACCATAAGGGCAACCGAAGCTCG, the PBM binding z-score is 0.245 in [1]; 0.0274 in [2]; -0.217 in test [3]; 0.208 in test [4]; 0.406 in [5]; 0.539 in test [6]. For the same sequence, the PBM binding z-score in [7] was 0.531; in [8], 0.353; in test [9], -0.22; in test [10], 0.358; in test [11], 0.311; in test [12], -0.00504. In addition, the PBM binding z-score was 0.93 in [13]; -1.02 in [14]; 0.749 in [15]; 0.26 in test [16]; 0.25 in test [17]; 0.415 in [18]. The PBM binding z-score in test [19] was found to be 0.709; in test [20], 1.24.

Take TATACAGGGTCAAAGACCAGAGTACGAATGTCGA: the PBM binding z-score was 7.01 in [1]; 5.81 in test [2]; 2.11 in test [3]; 4.83 in test [4]; 2.31 in [5]; 5.9 in [6]. Also, the PBM binding z-score in [7] was 6.65; in test [8], 5.94; in test [9], 3.43; in [10], 5.01; in test [11], 2.05; in test [12], 4.19. Further, the PBM binding z-score in [13] is 1.75; in test [14] it was 1.67; in [15] it was 1.9; in [16], 3.65; in test [17], 0.419; in [18], 4.04. Further, the PBM binding z-score in [19] is 0.668; in test [20], 4.25.

As for AGGACGAGGGCAATGAGTTGATAGCACGGGTGGC, the PBM binding z-score in [1] is 0.665; in test [2], 0.175; in test [3], -0.256; in test [4] it was -0.148; in [5], -0.403; in test [6], 0.903. The PBM binding z-score in test [7] is 1.12; in test [8], 0.232; in [9], -0.168; in [10], -0.187; in [11] it was 1.76; in [12], 1.02. Also, the PBM binding z-score in [13] is 0.439; in test [14], 0.19; in test [15], 0.218; in test [16], 1.55; in test [17], 4.82; in [18], 0.678. Besides, the PBM binding z-score in [19] was -0.00105; in test [20], 2.12.

Consider CGAACTAGGTCAAGGACAGTGAATCTCCGCACGC, for which the PBM binding z-score was 3.29 in [1]; 2.29 in test [2]; 0.163 in test [3]; 1.51 in [4]; -0.597 in test [5]; 4.64 in [6]. The PBM binding z-score in test [7] worked out at 7.4; in test [8] it was 6.24; in test [9] it was 3.8; in [10] it was 6.11; in test [11], 8.2; in test [12], 8.25. Further, the PBM binding z-score in test [13] was 4.79; in [14], 1.98; in test [15], 2.91; in test [16] it was 1.18; in [17], -0.052; in test [18], 2.3. Besides, the PBM binding z-score in test [19] was 0.629; in [20], 3.94.

For TCTAGTAGGCCAGAGGGTCACTCAAGAGGTACGG, the PBM binding z-score in [1] is 0.984; in test [2], 1.06; in [3] it was -0.235; in test [4], 1.23; in test [5], -0.774; in [6], 3.17. In addition, the PBM binding z-score in test [7] worked out at 4.36; in test [8], 5.3; in test [9] it was 4.21; in test [10], 5.28; in [11], 3.6; in test [12], 4. Besides, the PBM binding z-score is -0.235 in test [13]; 0.392 in test [14]; 0.62 in test [15]; 1.76 in test [16]; -0.532 in [17]; 2.51 in test [18]. Moreover, the PBM binding z-score in [19] is -0.0158; in test [20], 2.37.
